# Experimental data from PubChem BioAssay.
# Activity calls are given as the source filed them.
# Assays:
# [1] = system: PRMT1 (protein arginine N-methyltransferase 1); assay: PRMT1 binders on small-molecule microarrays, primary screen, biochemical, small-molecule microarray, 635 nm fluorescence (AID 1088); conditions: small-molecule microarray binding, higher = more signal;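 further: binding of Prmt1 protein to compounds spotted on small-molecule microarray slides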
# [2] = yeast growth modulation, basal conditions, primary screen, YJM789 clinical isolate, OD600, 24 h (AID 1089);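 further: growth of clinical yeast isolate S. cerevisiae YJM 789 seeded 1000 cells per well; test concentration not given here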; conditions: S. cerevisiae YJM789 growth, higher = more signal, called active from +8 up or from −8 down
# [3] = fission yeast growth modulation, primary screen, strain 972, OD600, 24 h, no modulator (AID 1090);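 further: basal condition with compound alone and no growth modifier present; test concentration not given here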; conditions: S. pombe 972 growth, higher = more signal, called active from +8 up or from −8 down
# [4] = S. cerevisiae growth modulation with rapamycin, primary screen, strain BY4716, OD600, 96 h (AID 1091); conditions: higher = more signal, called active from +8 up or from −8 down; further: test concentration not given here
# [5] = target: Torsin-1A-interacting protein 2 (Homo sapiens) (UniProt Q8NFQ8); assay: LULL1 binders on small-molecule microarray, primary screen, cell lysate, human LULL1 lysate, 635/667 nm fluorescence (AID 1092); conditions: hLULL1 lysate binding, 635 nm fluorescence, higher = more signal;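 further: probe is lysate of COS7 cells overexpressing human LULL1; score merges per-feature 667 nm fluorescence with signal-to-noise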
# Torsin-1A-interacting protein 2 (Homo sapiens), sequence (Q8NFQ8 whole entry, looked up): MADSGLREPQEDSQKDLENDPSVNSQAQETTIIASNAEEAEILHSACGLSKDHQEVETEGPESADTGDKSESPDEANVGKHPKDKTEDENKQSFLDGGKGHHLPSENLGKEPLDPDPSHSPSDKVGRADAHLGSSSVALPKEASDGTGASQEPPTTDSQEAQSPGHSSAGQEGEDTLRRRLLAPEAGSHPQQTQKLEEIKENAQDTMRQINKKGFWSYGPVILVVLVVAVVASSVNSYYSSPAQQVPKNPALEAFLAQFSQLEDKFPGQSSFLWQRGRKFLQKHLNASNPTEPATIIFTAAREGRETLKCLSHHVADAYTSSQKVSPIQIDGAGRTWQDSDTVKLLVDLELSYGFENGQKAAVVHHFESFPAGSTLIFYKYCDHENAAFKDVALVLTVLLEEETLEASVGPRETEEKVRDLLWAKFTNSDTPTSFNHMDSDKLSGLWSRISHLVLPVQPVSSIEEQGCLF
# [6] = E. coli growth modulation, two-sided OD650, primary screen, E. coli filamentation project, strain DRC41, 24 h (AID 1093); conditions: OD650, 24 h, higher = more signal, called active from +8 up or from −8 down;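 further: MC1000 strain lacking acrAB efflux and sulA so SOS filamentation is blocked; test concentration not given here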
# [7] = small-molecule microarray binders of probe aLefty2, primary screen, biochemical, biotinylated probe, 635/667 nm fluorescence (AID 1094); conditions: higher = more signal;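 further: score merges spot fluorescence near 667 nm with spot signal-to-noise ratio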
# [8] = system: Noggin (protein binding on small-molecule microarray); assay: Noggin binders on small-molecule microarray, primary screen, biochemical, 635/667 nm fluorescence (AID 1095); conditions: 635 nm fluorescence, higher = more signal;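 further: score merges 667 nm feature fluorescence with signal to noise over triplicate slides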
# [9] = target: Neurogenic locus notch homolog protein 3 (Homo sapiens) (UniProt Q9UM47); assay: NOTCH3 binders on small-molecule microarray, primary screen, biochemical, 635/667 nm fluorescence (AID 1096); conditions: NOTCH3 binding, 635 nm fluorescence, higher = more signal
# Neurogenic locus notch homolog protein 3 (Homo sapiens), sequence (Q9UM47 whole entry, looked up): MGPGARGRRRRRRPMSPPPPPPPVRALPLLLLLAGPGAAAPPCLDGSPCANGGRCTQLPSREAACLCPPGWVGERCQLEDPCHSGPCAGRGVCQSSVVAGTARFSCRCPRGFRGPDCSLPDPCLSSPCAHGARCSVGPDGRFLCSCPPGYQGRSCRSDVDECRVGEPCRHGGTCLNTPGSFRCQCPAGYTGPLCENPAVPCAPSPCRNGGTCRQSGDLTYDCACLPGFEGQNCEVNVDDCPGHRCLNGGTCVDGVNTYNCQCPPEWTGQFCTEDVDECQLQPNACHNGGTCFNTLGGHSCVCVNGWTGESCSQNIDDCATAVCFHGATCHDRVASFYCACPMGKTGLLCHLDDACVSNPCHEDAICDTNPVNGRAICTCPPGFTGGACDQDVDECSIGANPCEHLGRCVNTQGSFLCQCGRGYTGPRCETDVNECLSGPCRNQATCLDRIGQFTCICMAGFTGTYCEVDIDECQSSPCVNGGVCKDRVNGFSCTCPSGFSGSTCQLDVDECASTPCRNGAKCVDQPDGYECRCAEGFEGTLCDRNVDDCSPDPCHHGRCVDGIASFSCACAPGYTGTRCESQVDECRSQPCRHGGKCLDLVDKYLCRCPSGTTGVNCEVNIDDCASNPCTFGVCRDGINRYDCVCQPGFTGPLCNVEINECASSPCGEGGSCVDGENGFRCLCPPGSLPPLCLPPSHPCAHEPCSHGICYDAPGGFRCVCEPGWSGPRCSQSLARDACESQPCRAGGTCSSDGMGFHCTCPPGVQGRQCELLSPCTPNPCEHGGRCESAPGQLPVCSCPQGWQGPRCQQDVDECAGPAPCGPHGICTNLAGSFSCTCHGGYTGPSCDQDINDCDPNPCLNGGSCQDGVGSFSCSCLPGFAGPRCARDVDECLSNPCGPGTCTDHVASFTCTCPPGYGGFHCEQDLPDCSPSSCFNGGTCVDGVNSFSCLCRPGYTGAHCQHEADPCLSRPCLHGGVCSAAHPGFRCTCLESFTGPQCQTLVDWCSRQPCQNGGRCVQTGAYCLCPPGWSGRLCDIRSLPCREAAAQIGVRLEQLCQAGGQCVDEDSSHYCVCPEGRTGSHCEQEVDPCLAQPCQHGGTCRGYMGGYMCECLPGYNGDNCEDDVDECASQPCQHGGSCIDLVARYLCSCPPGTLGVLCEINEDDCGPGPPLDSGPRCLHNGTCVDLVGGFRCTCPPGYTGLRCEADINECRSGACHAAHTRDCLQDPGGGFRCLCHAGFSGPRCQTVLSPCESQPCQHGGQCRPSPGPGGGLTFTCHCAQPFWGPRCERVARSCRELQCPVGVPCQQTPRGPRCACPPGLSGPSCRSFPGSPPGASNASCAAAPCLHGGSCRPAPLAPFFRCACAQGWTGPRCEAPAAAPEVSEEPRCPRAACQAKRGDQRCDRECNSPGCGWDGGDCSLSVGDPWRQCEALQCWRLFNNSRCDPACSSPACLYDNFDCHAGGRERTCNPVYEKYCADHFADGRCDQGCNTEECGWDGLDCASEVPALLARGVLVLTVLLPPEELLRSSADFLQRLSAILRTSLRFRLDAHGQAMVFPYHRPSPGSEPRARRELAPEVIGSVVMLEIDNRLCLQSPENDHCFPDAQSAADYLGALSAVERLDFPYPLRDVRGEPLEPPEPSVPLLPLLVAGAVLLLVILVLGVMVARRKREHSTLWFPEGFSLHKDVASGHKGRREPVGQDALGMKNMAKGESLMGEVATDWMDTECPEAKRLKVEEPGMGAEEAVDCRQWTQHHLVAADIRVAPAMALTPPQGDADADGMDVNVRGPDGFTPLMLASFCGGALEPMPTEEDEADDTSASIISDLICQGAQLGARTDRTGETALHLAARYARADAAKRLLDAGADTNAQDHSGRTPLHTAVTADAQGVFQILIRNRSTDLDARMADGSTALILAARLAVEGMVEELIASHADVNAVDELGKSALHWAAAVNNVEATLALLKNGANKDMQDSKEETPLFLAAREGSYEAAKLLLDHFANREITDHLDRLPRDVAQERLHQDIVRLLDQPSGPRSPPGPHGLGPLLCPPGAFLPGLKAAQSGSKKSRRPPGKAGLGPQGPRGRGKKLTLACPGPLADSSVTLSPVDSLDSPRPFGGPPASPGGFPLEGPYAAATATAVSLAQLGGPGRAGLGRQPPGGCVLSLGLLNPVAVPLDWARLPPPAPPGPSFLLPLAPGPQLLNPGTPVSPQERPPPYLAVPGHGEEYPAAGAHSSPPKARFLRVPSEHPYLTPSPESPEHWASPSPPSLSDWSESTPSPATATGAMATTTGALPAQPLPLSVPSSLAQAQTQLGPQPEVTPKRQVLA
# [10] = small-molecule microarray binders of probe aEGFR, primary screen, biochemical, biotinylated probe, 635/667 nm fluorescence (AID 1097); conditions: higher = more signal;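 further: probe is a biotinylated anti-EGFR antibody binding compounds printed on slides; score combines fluorescence near 667 nm and signal to noise of each spot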
# [11] = system: Plasmodium falciparum Sir2 (PF13_0152, Sir2A); assay: pfSir2 binders on small-molecule microarrays, primary screen, biochemical, small-molecule microarray, 635 nm fluorescence (AID 1098); conditions: small-molecule microarray binding, fluorescence 635 nm; higher = more signal;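 further: score merges spot fluorescence intensity with its signal-to-noise ratio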
# [12] = small-molecule microarray binders of probe aDKK1, primary screen, biochemical, biotinylated probe, 635/667 nm fluorescence (AID 1099); conditions: higher = more signal;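 further: score merges 667nm spot fluorescence with signal to noise across triplicate slides; reference of the scale not given here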
# [13] = small-molecule microarray binders of probe aCHRDL2, primary screen, biochemical, biotinylated probe, 635/667 nm fluorescence (AID 1100); conditions: higher = more signal
# [14] = splicing luciferase reporter signal modulators, primary screen, spliceosome inhibition project, cell-based, HEK293, splice +/- reporter (AID 1101); conditions: luminescence, 24 h, higher = more signal, called active from +8 up or from −8 down;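 further: HEK293 cells carrying a splicing-competent luciferase reporter gene; test concentration not given here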
# [15] = target: Fibroblast growth factor 10 (Homo sapiens) (UniProt O15520); assay: FGF10 binders on small-molecule microarrays, primary screen, biochemical, small-molecule microarray, 635 nm fluorescence (AID 1102); conditions: FGF10 binding, fluorescence 635 nm, higher = more signal
# Fibroblast growth factor 10 (Homo sapiens), sequence (O15520 whole entry, looked up): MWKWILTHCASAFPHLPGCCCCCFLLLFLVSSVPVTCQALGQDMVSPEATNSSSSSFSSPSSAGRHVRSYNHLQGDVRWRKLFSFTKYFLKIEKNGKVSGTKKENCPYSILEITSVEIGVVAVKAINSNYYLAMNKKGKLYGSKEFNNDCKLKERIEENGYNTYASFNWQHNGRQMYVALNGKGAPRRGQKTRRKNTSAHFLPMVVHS
# [16] = system: glycogen synthase kinase-3 (GSK3A per assay name; protocol says GSK3B); assay: GSK3 binders on small-molecule microarrays, primary screen, biochemical, small-molecule microarray, 635 nm fluorescence, GSK3A (AID 1103); conditions: small-molecule microarray binding, fluorescence 635 nm; higher = more signal; further: the record names both GSK3A and GSK3B
# [17] = target: Epidermal growth factor receptor (Homo sapiens) (UniProt P00533); assay: EGFR binders on small-molecule microarrays, primary screen, biochemical, small-molecule microarray, 635 nm fluorescence (AID 1104); conditions: EGFR binding, higher = more signal;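 further: score merges 667 nm emission intensity with spot signal to noise over triplicate slides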
# Epidermal growth factor receptor (Homo sapiens), sequence (P00533 whole entry, looked up): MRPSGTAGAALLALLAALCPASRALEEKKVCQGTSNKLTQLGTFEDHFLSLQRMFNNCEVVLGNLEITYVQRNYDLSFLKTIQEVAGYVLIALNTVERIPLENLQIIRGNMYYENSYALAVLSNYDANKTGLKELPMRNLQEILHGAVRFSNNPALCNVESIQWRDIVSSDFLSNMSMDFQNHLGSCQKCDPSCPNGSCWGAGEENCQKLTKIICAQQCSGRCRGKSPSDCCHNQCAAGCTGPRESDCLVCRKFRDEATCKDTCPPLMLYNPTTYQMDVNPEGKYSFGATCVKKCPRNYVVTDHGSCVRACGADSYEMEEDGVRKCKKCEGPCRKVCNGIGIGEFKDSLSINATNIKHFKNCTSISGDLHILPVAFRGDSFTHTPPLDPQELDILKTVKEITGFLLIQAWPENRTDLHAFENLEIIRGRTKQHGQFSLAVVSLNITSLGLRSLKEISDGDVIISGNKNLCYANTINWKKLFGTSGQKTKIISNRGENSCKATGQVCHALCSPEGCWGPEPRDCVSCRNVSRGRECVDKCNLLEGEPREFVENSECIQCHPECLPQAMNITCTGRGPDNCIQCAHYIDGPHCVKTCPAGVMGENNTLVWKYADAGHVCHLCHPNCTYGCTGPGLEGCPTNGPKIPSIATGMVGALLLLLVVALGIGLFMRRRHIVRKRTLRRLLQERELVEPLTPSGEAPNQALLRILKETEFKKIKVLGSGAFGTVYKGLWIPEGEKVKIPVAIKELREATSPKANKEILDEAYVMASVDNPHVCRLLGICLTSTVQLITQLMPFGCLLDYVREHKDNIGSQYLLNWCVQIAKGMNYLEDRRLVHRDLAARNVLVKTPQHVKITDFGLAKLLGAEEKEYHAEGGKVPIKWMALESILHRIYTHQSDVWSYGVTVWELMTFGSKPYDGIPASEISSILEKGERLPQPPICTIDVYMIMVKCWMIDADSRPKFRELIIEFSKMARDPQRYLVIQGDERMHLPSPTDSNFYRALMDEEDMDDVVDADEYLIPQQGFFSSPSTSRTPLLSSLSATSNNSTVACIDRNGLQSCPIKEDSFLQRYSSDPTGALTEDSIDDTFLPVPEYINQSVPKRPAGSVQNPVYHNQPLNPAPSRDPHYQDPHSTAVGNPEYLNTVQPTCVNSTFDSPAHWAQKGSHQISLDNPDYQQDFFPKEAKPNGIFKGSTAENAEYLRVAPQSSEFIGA
# [18] = target: Follistatin-related protein 3 (Homo sapiens) (UniProt O95633); assay: FSTL3 binders on small-molecule microarrays, primary screen, biochemical, small-molecule microarray, 635 nm fluorescence (AID 1105); conditions: FSTL3 binding, higher = more signal;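 further: score merges emission near 667 nm and signal to noise per printed spot across three slides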
# Follistatin-related protein 3 (Homo sapiens), sequence (O95633 whole entry, looked up): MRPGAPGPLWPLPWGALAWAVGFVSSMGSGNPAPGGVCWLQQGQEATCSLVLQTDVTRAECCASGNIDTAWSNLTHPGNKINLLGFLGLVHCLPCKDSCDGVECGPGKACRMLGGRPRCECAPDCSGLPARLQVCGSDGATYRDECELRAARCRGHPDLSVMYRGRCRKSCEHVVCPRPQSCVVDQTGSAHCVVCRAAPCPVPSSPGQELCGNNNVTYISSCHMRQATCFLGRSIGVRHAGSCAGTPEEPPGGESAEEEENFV
# [19] = target: Dickkopf-related protein 1 (Homo sapiens) (UniProt O94907); assay: DKK1 binders on small-molecule microarrays, primary screen, biochemical, small-molecule microarray, 635 nm fluorescence scan (AID 1106); conditions: DKK1 binding, higher = more signal;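 further: score merges emission near 667 nm with signal to noise over three replicate slides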
# Dickkopf-related protein 1 (Homo sapiens), sequence (O94907 whole entry, looked up): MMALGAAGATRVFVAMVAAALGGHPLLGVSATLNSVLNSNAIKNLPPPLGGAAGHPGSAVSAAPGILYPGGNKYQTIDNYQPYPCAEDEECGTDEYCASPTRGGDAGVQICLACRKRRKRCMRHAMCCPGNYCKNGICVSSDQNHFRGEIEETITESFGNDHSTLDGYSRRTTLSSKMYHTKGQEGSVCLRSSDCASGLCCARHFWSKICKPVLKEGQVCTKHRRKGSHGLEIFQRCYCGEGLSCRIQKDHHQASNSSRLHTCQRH
# [20] = system: Inhibin beta A chain (activin A); assay: INHBA (activin A) binders on microarrays, primary screen, biochemical, small-molecule microarray, 635 nm fluorescence scan (AID 1107); conditions: small-molecule microarray binding, higher = more signal;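 further: mouse activin A protein probed at 4.33 µg/mL on printed slides; score merges bound-protein fluorescence near 667 nm with spot signal-to-noise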
SMILES,composite z-score [1],z-score [2],z-score [3],z-score [4],composite z-score [5],z-score [6],composite z-score [7],composite z-score [8],composite z-score [9],composite z-score [10],composite z-score [11],composite z-score [12],composite z-score [13],z-score [14],composite z-score [15],composite z-score [16],composite z-score [17],composite z-score [18],composite z-score [19],composite z-score [20]
C=C(CCCC)/C(=C/C[C@H](OC(=O)c1ccncc1)c1ccccc1OCCO)c1cc(C(=O)OC)ccc1OC,1.34,0.47 (inactive),0.333 (inactive),1.42 (inactive),2.31,0.588 (inactive),-0.0942,0.502,0.647,-0.15,0.209,-0.126,0.023,-0.63 (inactive),0.864,0.325,0.0323,0.636,0.273,1.17
CCCCCC1=C2CNC(CC(C)C)(C(=O)OC)C=C2C(C)C1=O (stereo not given),1.51,0.298 (inactive),0.421 (inactive),0.22 (inactive),2.87,-0.415 (inactive),0.0887,-0.272,0.225,-0.126,0.452,0.72,0.952,5.08 (inactive),0.071,-0.361,-0.73,-0.403,-0.756,1.23
C=C(/C(=C/C[C@@H](OC(C)=O)c1cccc(OCCO)c1)c1cnc2ccccc2c1)C(C)C,1.55,0.0631 (inactive),-0.396 (inactive),-0.28 (inactive),0.77,0.974 (inactive),-0.207,2.09,0.801,-0.139,0.85,-0.268,0.0363,-0.664 (inactive),0.706,0.612,0.324,1.37,0.625,1.56
C=CCC(OC(C)=O)[C@@H]1[C@@H](N(Cc2cccc3ccccc23)C(=O)Cc2ccc(OC)cc2)c2cc(OCCCO)ccc2N1C(=O)Cc1ccc2ccccc2c1 (stereo not given in full),0.402,-0.0978 (inactive),0.374 (inactive),-1.51 (inactive),0.574,-0.079 (inactive),-0.0911,0.656,-0.87,-0.0828,0.067,-0.237,0.087,-0.738 (inactive),-0.0821,-0.227,0.0289,0.404,0.073,0.68
CC1=C([C@H](O)CCc2ccccc2)[C@H](CO)n2c(=O)n(-c3ccccc3)c(=O)n2C1,-0.0416,-1.02 (inactive),-1.03 (inactive),-0.539 (inactive),-0.478,1.87 (inactive),-0.355,0.0865,-0.696,-0.211,-0.385,-0.204,-0.48,-1.04 (inactive),0.233,0.196,0.167,-0.0401,0.231,0.472
COC(=O)[C@@]1(Cc2ccc(OC)cc2)[C@H]2c3cc(C(=O)N(C)C)[nH]c3C[C@H]2CN1C(=O)c1ccccc1,-0.614,0.0372 (inactive),1.15 (inactive),0.0745 (inactive),0.982,0.0515 (inactive),0.096,-0.337,0.201,-0.0594,1.03,0.416,0.564,0.569 (inactive),1.12,-0.54,-0.144,-0.273,-0.465,0.0999
C=CCN1C(=O)[C@]2(O[C@H](CCn3cc([C@H](O)c4ccccc4)nn3)[C@@H]([Si](C)(C)c3ccc(OC)cc3)[C@@H]2C)c2cc(NC(=O)c3ccc(OC)cc3)ccc21,1.55,0.323 (inactive),-0.532 (inactive),0.567 (inactive),0.744,0.252 (inactive),0.0352,0.423,0.907,-0.152,0.73,-0.125,0.349,-0.768 (inactive),0.028,-0.131,0.108,0.527,0.598,0.961
CC(=O)NCCCC[C@@H]1NC(=O)[C@H]2C[C@@H](C(=O)NCCCCCCNC(=O)CS)[C@@H](c3cccc(OCCO)c3)N2C1=O,1.56,0.828 (inactive),0.257 (inactive),1.28 (inactive),2.65,-0.488 (inactive),-0.0187,0.153,0.846,-0.123,1.72,-0.11,0.642,-0.662 (inactive),0.816,1.15,-0.316,0.225,0.363,0.339
O=C(NCc1ccccc1)[C@@H]1c2ccccc2C(=O)N(Cc2cc(C(F)(F)F)cc(C(F)(F)F)c2)[C@H]1c1ccc(CO)cc1,1.53,0.744 (inactive),-0.077 (inactive),0.296 (inactive),2.55,-1 (inactive),-0.0512,1.37,1.12,0.0453,0.569,0.0477,0.184,0.000819 (inactive),1.13,1.25,0.171,1.04,0.517,0.277
CN(C)CCCNC(=O)[C@@]1(Cc2ccccc2I)c2ccccc2C(=O)N(C2CCCCC2)[C@H]1c1ccc(CO)cc1,1.55,0.273 (inactive),-19.5 (active),-2.99 (inactive),2.34,0.0304 (inactive),0.446,0.27,0.953,0.123,0.856,1.13,0.532,-4.61 (inactive),0.269,1.03,0.0863,0.383,0.183,1.32
C=CC1c2cc(O)c(OC)cc2CCN1C (stereo not given),-0.648,-0.763 (inactive),-0.819 (inactive),0.0904 (inactive),0.134,-0.223 (inactive),0.0112,-0.542,-0.821,-0.135,0.21,0.416,0.759,0.978 (inactive),-0.169,-1.24,-0.534,-0.332,-0.26,0.725
CCOC(=O)C1=CC[C@@H](c2ccc(OC)cc2)N(S(=O)(=O)c2ccc(C)cc2)[C@H]1CC,1.56,-1.48 (inactive),0.971 (inactive),0.879 (inactive),3.05,0.66 (inactive),0.0319,0.0635,1.08,-0.0157,0.469,0.607,0.88,-1.27 (inactive),0.996,0.811,0.233,1.1,0.106,0.372
COc1ccc(C(O)C2C=CC3C(=O)NC(=O)C3N2Nc2ccc(Cl)cc2Cl)c2ccccc12 (stereo not given),1.01,-10.5 (active),-2.63 (inactive),0.126 (inactive),2.98,-0.708 (inactive),-0.279,-0.494,1.05,-0.176,0.828,0.913,1.15,-0.744 (inactive),0.0892,0.15,-0.582,0.483,-0.284,1.14
CC[C@@H]1C=C(C(=O)O)[C@H](c2ccc(OC)cc2)N1S(=O)(=O)c1ccc(C)cc1,-0.222,-0.639 (inactive),0.211 (inactive),-0.113 (inactive),2.15,-1.04 (inactive),-0.0491,-0.199,0.624,-0.0828,1.05,-0.0814,0.118,0.603 (inactive),-0.0657,-1.06,-0.675,0.0479,-0.188,0.615
O=C(NC1CC1)[C@@H]1c2ccccc2C(=O)N(Cc2cc(C(F)(F)F)cc(C(F)(F)F)c2)[C@H]1c1ccc(CO)cc1,1.43,-0.523 (inactive),-1.38 (inactive),-0.108 (inactive),2.92,-0.275 (inactive),-0.508,0.76,0.491,-0.399,0.965,-0.534,-0.47,-0.261 (inactive),0.105,-0.436,-0.675,0.075,-0.835,-0.547
O=C(O)[C@H](Cc1ccccc1)n1cc(C2(O)CCCCC2)nn1,0.499,-0.418 (inactive),0.255 (inactive),-0.444 (inactive),1.71,-1.15 (inactive),-0.137,0.392,0.541,-0.0211,-0.0685,-0.201,-0.518,-0.358 (inactive),0.193,0.938,0.213,0.343,0.196,-0.0247
CO[C@H]1O[C@H](CO)[C@@H](OC(=O)Nc2ccc3c(c2)OCO3)[C@H](OC(=O)Nc2ccccc2-c2ccccc2)[C@H]1OC(=O)Nc1ccccc1-c1ccccc1,1.54,2.5 (inactive),2.11 (inactive),2.28 (inactive),3.35,0.566 (inactive),0.0164,0.546,0.624,0.29,0.977,0.446,0.591,0.617 (inactive),1.03,1.31,-0.294,0.398,-0.0521,0.411
OCCCC1=CC(c2ccc(CN3CCCC3)cc2)N(Cc2cccc(OC(F)(F)F)c2)CC1 (stereo not given),-0.688,-2.01 (inactive),-14.9 (active),-2.62 (inactive),0.203,-0.987 (inactive),0.0029,0.123,-0.752,-0.181,0.203,-0.0082,0.983,-1.35 (inactive),-0.327,-0.517,0.297,0.0596,0.0657,1.65
COc1ccc([Si](C)(C)[C@H]2[C@H](CC(=O)N3Cc4ccccc4C[C@H]3CO)O[C@@]3(C(=O)N(C)c4ccccc43)[C@@H]2C)cc1,1.53,-1.52 (inactive),-2.06 (inactive),-0.0615 (inactive),2.13,0.456 (inactive),0.173,1.91,1.08,-0.0839,1.52,-0.127,-0.431,-2.06 (inactive),0.891,1.29,1.01,1.4,1.53,1.58
COc1ccc(C(O)C2C=CC3C(=O)N(C)C(=O)C3N2N(c2ccccc2)c2ccccc2)cc1 (stereo not given),0.923,-0.054 (inactive),0.733 (inactive),1.08 (inactive),2.18,-0.994 (inactive),0.276,0.269,0.791,-0.111,1.59,0.996,0.93,1.09 (inactive),0.434,0.243,-0.0923,0.585,-0.128,1.32
